Laboratory results published in PubChem BioAssay AID2284158 (EPA ToxCast).
Activity calls are given as the source filed them. Rule for the calls: active = hit-call score of the fitted dose curve at least 0.9, where 1 is the maximum; inconclusive = response in the unintended direction; inactive = score below 0.9.

target: D(1A) dopamine receptor (Homo sapiens) (UniProt P21728); assay: ERF_FR_GPCR_hDRD1: Eurofins (ERF) G Protein-Coupled Receptor (GPCR) Radioligand Binding LeadHunter Assay for human Dopamine Receptor D1 Antagonism, conducted at France lab site
Sequence (P21728 whole entry, looked up): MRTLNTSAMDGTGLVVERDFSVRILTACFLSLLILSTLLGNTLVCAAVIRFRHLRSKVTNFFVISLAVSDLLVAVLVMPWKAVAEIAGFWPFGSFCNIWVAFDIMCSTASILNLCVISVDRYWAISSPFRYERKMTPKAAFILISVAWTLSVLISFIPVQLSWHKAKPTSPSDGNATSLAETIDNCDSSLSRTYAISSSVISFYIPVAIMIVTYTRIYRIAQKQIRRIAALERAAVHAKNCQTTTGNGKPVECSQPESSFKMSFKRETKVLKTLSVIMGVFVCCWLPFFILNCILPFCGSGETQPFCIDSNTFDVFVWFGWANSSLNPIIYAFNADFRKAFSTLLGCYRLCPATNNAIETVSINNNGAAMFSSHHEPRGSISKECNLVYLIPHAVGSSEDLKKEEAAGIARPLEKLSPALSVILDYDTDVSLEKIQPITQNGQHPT
Method: ERF_FR_GPCR_hDRD1 is a biochemical, single-readout assay that uses extracted gene-proteins in a cell-free assay. Measurements were taken 1 hour after chemical dosing in a 96-well plate. See D1 Human Dopamine GPCR Binding (Antagonist Radioligand) Assay, Cerep.ERF_FR_GPCR_hDRD1 is an assay component calculated from the ERF_FR_GPCR_hDRD1 assay. It is designed to measure radioligand binding using a type of binding reporter as detected by scintillation counting with radiometry technology.Data from the assay component ERF_FR_GPCR_hDRD1 was analyzed at the assay endpoint, ERF_FR_GPCR_hDRD1, in the positive analysis fitting direction relative to DMSO as the negative control and baseline of activity. Using a type of binding reporter, loss-of-signal activity can be used to understand changes in binding as they relate to gene DRD1. To generalize the intended target to other relatable targets, this assay endpoint is annotated to the gpcr intended target family, where the subfamily is dopamine.
Human cells are incubated for 60 minutes at room temprature with [3H]SCH 23390 ligand (0.3 nM) and SCH 23390 as control inhibitor.Test Sample Requirements: Minimum for 1) Screen: 60 ul of 10 mM stock -OR- 1 mg (pre-weighed) for 10 uM final testing. 2) Dose Response: 90 ul of 10 mM stock -OR- 1 mg (pre-weighed) for a top concentration at 10 uM.

With COc1cc(CCC(=O)CC(=O)CCc2ccc(O)c(OC)c2)ccc1O as the compound, how does the outcome read?
The outcome was “inactive”.

With O=C(/C=C/c1ccc(O)cc1)CC(=O)/C=C/c1ccc(O)cc1 as the compound, how does the AC50 read?
Its AC50 is 1070 nM (active).

Which AC50 does the source give for COc1cc(/C=C/C(=O)CC(=O)/C=C/c2ccc(O)c(OC)c2)ccc1O here?
Its AC50 is 2040 nM (active).
